In PubChem BioAssay (NCI) one finds growth data, which are given here for 14 compounds.

Holding throughout (assay): NCI-60 one-dose screen, 48 h (100 = growth as untreated, 0 = no growth, -100 = all killed)
Holding throughout (settings): 10 µM

For experiment [1], the system named is NCI-H23 lung.
Experiment [2] concerns NCI-H226 lung.
The subject of experiment [3] is NCI-H322M lung.
For experiment [4], the system named is HOP-62 NSCLC.
Experiment [5] concerns NCI-H460 lung.
In experiment [6] the test system is NCI-H522 lung.
Experiment [7] relates to A549/ATCC NSCLC.
For experiment [8], the system named is 786-0 renal.
The test system of experiment [9] is COLO 205 colon.
The test system of experiment [10] is DU-145 prostate.

The panel holds about 83,000 compounds, 20% with a hit somewhere; the sample as a whole holds those more often.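 For each line, cells grew in 96-well plates with the test compound present at a single concentration for 48 hours.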 A number with no mark means an inactive call. Calls of active or inactive are those of the source. How the source made its calls: active means growth percent below 10; inactive means the rest.

Take `COc1ccc(S(=O)(=O)Nc2c(/C=C\c3cc(OC)c(OC)c(OC)c3)ccc(OC)c2O)cc1`: the growth in [1] is 33.1%; in [2], 12.9%; in [3] it was 40.5%; in experiment [4], 49.1%; in experiment [5], 6.2% (active); in experiment [6], -47.6% (active). Also, the growth was 15.6% in experiment [7], 9.56% (active) in [8], 3.21% (active) in experiment [9] and -16.7% (active) in experiment [10].

Take `NC(=O)SCC(=O)Nc1ccc(S(N)(=O)=O)cc1`: the growth in experiment [1] was 106%; in experiment [2], 93%; in [3], 121%; in experiment [4], 101%; in experiment [5], 108%; in experiment [6], 105%. For the same compound, the growth is 103% in experiment [7], 107% in experiment [8], 107% in experiment [9] and 112% in experiment [10].

As for `O=[N+]([O-])c1ccc(Oc2cccnc2)c([N+](=O)[O-])c1`, the growth is 96.5% in experiment [1]; 89.7% in experiment [2]; 94.8% in [3]; 104% in experiment [4]; 109% in experiment [5]; 36.3% in experiment [6]. Besides, the growth was 102% in experiment [7], 93.2% in experiment [8], 55.5% in experiment [9] and 86.2% in experiment [10].

Regarding `CCC1(C(C)C)NC(=O)NC1=O` (stereo not given), the growth in experiment [1] was 99.1%; in experiment [2] it was 96.4%; in [3] it was 110%; in [4], 96%; in experiment [5], 110%; in experiment [6], 101%. Moreover, the growth in experiment [7] is 96.1%; in experiment [8], 97.7%; in experiment [9] it was 115%; in experiment [10], 104%.

Regarding `C#Cc1ccc(-n2c(/C=C/c3ccc4ccccc4c3)nc3ncccc3c2=O)cc1`, the growth in experiment [1] is 67.5%; in experiment [2], 13.2%; in [3], 71.9%; in experiment [4] it was 63%; in experiment [5], 39%; in [6] it was 8.75% (active). Further, the growth was 34% in [7], 54.3% in experiment [8], 26% in [9] and 60.1% in experiment [10].

`CCOCC(=O)C(C#N)c1ccc(Cl)c(Cl)c1` (stereo not given): the growth in [1] is 106%; in [2], 88.8%; in experiment [3], 102%; in experiment [4], 90.9%; in experiment [5], 107%; in experiment [6], 94.4%. Further, the growth in experiment [7] is 101%; in experiment [8], 101%; in experiment [9], 115%; in experiment [10], 113%.

As for `COc1ccc2nc3ccccc3c(NCCNCC(C)O)c2c1` (stereo not given), the growth in [1] is -2.17% (active); in [2], -4.19% (active); in experiment [3], -3.32% (active); in [4], -13.6% (active); in experiment [5], -10.8% (active); in [6], -26.5% (active). Moreover, the growth in experiment [7] is -36.4% (active); in [8], 0.024% (active); in [9], -27.5% (active); in [10], 9.52% (active).

For the compound `O=C(Nc1cccc(-n2cc(-c3ccncc3)c(-c3ccc(O)c(Cl)c3)n2)c1)c1cccc(C(F)(F)F)c1`, the growth was 41.9% in [1]; 68% in experiment [2]; 47% in experiment [3]; 47.2% in [4]; 17.2% in [5]; 28.2% in experiment [6]. Moreover, the growth was 16.1% in experiment [7], 21.4% in experiment [8], 98.8% in [9] and 51.1% in experiment [10].

With `O=C(c1ccc(Cl)cc1Cl)N1CCOCC1`, the growth in experiment [1] is 97.3%; in experiment [2], 96.8%; in experiment [3], 101%; in experiment [4], 97%; in [5], 104%; in [6], 103%. In addition, the growth in experiment [7] is 98.4%; in experiment [8], 97.4%; in [9], 111%; in experiment [10] it was 109%.

`COc1ccc(-c2nn(-c3cccc(NC(=O)c4ccc(Cl)c(Cl)c4)c3)cc2-c2ccncc2)cc1Cl`: the growth is 94.9% in experiment [1]; 83.5% in experiment [2]; 83.6% in experiment [3]; 94% in experiment [4]; 79.4% in [5]; 33.3% in [6]. In addition, the growth in [7] is 70%; in [8] it was 80%; in experiment [9] it was 86.2%; in experiment [10] it was 92.1%.

Turning to `O=C(/C(=C/c1ccccc1)CN1CCCCC1)c1ccccc1`, the growth in experiment [1] was -51.5% (active); in [2] it was -31% (active); in experiment [3] it was 47.1%; in [4], -26.5% (active); in [5], -23.9% (active); in [6], -84% (active). Besides, the growth in [7] was -14.2% (active); in experiment [8], -91.5% (active); in experiment [9], -79.1% (active); in experiment [10], 8.22% (active).

For `O=C(Nc1ccc(OS(=O)(=O)c2ccccc2)cc1)C12CC3CC(CC(C3)C1)C2`, the growth in experiment [1] was 51.5%; in [2], 60.4%; in [3] it was 68.7%; in experiment [4], 74.4%; in [5] it was 35.5%; in experiment [6] it was 50.9%. Besides, the growth in [7] is 41.6%; in experiment [8] it was 57.5%; in experiment [9], -0.16% (active); in [10], 71.6%.

With `O=S(=O)(NCCCNc1nccc(-c2c(-c3ccc(F)cc3)nc3sccn23)n1)c1ccc(F)cc1`, the growth in experiment [1] was 56.2%; in experiment [2], 40%; in [3] it was 43.2%; in [4], 74%; in [5], 26.9%; in [6] it was 36.4%. Further, the growth in experiment [7] is 25.9%; in experiment [8], 59%; in [9], 21%; in experiment [10], 44.6%.

Consider `COc1ccc(Cl)cc1C(=O)Nc1nc2ccc(Cl)cc2s1`, for which the growth is 90.5% in experiment [1]; 89.2% in [2]; 85.6% in experiment [3]; 89.4% in [4]; 93.7% in experiment [5]; 99.4% in experiment [6]. The growth in experiment [7] is 76.7%; in [8] it was 75.8%; in experiment [9], 82.8%; in experiment [10] it was 94.9%.
